Data: PubChem BioAssay

What follows are compounds tested against Calmodulin-1 (Homo sapiens) (UniProt P0DP23) (assay: small molecules binding calmodulin-1 with EGTA – biochemical, small-molecule microarray, Cy5-labelled CALM1, profiling panel (AID 1111;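 also: labelled calmodulin applied in Tris saline Tween buffer holding calcium plus EGTA and DTT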)). Conditions: Cy5-CALM1 binding fluorescence, higher = more signal.
`C=CCOC(=O)[C@H]1[C@@H]2C(=O)O[C@@H](c3ccccc3)[C@@H](c3ccccc3)N2[C@@H](c2ccc(OCCOC(=O)[C@@H]3C[C@@H]4C(=O)N5CCC[C@H]5C(=O)N4[C@@H]3c3cccc(OCCO)c3)cc2)[C@]12C(=O)Nc1ccccc12` showed a composite z-score of 0.551. `CCCCCCC#C[Si](O[C@H](c1ccccc1)c1cn([C@H](CO)Cc2ccccc2)nn1)(C(C)C)C(C)C` was tested, and the composite z-score was -0.27. With `COc1ccc([Si](C)(C)[C@H]2[C@H](CC(=O)N3CCC[C@H]3CO)O[C@@]3(C(=O)N(Cc4cccc(N5C(=O)c6cccc7cccc5c67)c4)c4ccccc43)[C@@H]2C)cc1` the composite z-score was 0.681. Work on `CC(C)C[C@@H]1NC(=O)[C@H]2C[C@@H](C(=O)NCCCCCCN(C)C)[C@@H](c3ccc(O)cc3)N2C1=O` yielded a composite z-score of -0.631. For `CN1C(=O)C2C=CC(C(O)C3CC=CCC3)N(NC(=O)OC(C)(C)C)C2C1=O` (stereo not given), the composite z-score was 2.3. Work on `O=C1OCCC/C=C\[C@H]2OC34C=CCN(CCN5CCOCC5)C(=O)[C@H]3N(CCCO)C(=O)[C@@H]4C12` (stereo not given in full) yielded a composite z-score of -1.01. Compound `Cc1ccc(S[C@]2(C(=O)NCC(F)(F)F)CC(=O)N(C(C)C)[C@@H]2c2ccc(CO)cc2I)cc1` has a composite z-score of -0.0874. With `CCCCCN1CC=CC23O[C@@H]4/C=C\CCCOC(=O)C4[C@H]2C(=O)N(CCCO)[C@@H]3C1=O` (stereo not given in full) the composite z-score was -0.113. `CN(C)C(=O)[C@]1(Cc2ccccc2N=[N+]=[N-])N=C(c2ccc(OCCCO)cc2)O[C@@H]1c1ccccc1` showed a composite z-score of 0.516. In the case of `COCCOC(=O)N1C(=O)[C@@]2(c3cc(C#CC4=CCCCC4)ccc31)[C@H](C(=O)Nc1nc3ccccc3s1)[C@H]1C(=O)O[C@H](c3ccccc3)[C@H](c3ccccc3)N1[C@@H]2c1ccccc1OCCO`, the composite z-score was 0.738. `CN1C(=O)C2C=CC(C(O)c3cccs3)N(Nc3ccccc3)C2C1=O` (stereo not given) gave a composite z-score of 0.041. In the case of `CCc1oc(CC[C@@H](CO)NC(=O)NCCn2cc(C3(O)CCCCC3)nn2)c(C(=O)OC)c1C(=O)OC`, the composite z-score was -0.22. For `C=C[C@H](COC(C)=O)N(C(=O)OC(C)(C)C)S(=O)(=O)c1ccc(Br)cc1`, the composite z-score was -0.159. Work on `C[N+](C)(C)CCCCNC(=O)[C@H]1C[C@H]2C(=O)N[C@@H](Cc3ccccc3)C(=O)N2[C@H]1c1ccc(O)cc1` yielded a composite z-score of -0.494. In the case of `CCOC(=O)[C@H]1C/C=C/C[C@H](C(=O)OCC)C(=O)O[C@H]2[C@@H](OC)O[C@H](CO)[C@@H](OC(=O)Nc3cccc(F)c3)[C@@H]2OC1=O`, the composite z-score was -0.192. `NCCCCCNC(=O)[C@@H]1C[C@@H]2C(=O)N[C@@H](Cc3ccccc3)C(=O)N2[C@@H]1c1cccc(OCCO)c1` was tested, and the composite z-score was 0.429. `C=CCOC(=O)[C@H]1[C@@H]2C(=O)O[C@@H](c3ccccc3)[C@@H](c3ccccc3)N2[C@@H](c2ccc(OCCOC(=O)[C@@H]3C[C@@H]4C(=O)N[C@@H](CCCCN(C)C)C(=O)N4[C@@H]3c3ccc(O)cc3)cc2)[C@]12C(=O)Nc1ccc(I)cc12` showed a composite z-score of 0.134. `CC(C)C[C@H]1NC(=O)[C@@]23C(=O)N[C@@H](Cc4ccccc4)C2[C@H](C)[C@@]2(C)O[C@H]2C3/C=C/C/C=C\CNC(=O)[C@H](Cc2ccccc2)NC1=O` (stereo not given in full) showed a composite z-score of -0.434. `CCOC(=O)[C@H]1CC=C2CC1C(=O)N1CCC[C@@H]1[C@@H]2O[Si](C)(C)C(C)(C)C` (stereo not given in full) was tested, and the composite z-score was -1.45. With `COc1ccc([Si](C)(C)[C@H]2[C@H](CC(=O)N3Cc4ccccc4C[C@H]3CO)O[C@@]3(C(=O)N(Cc4ccc(N5CCC5=O)cc4)c4ccccc43)[C@@H]2C)cc1` the composite z-score was 1.02. For `O=C1C2C=CC(C(O)C(c3ccccc3)c3ccccc3)N(n3cnnc3)C2C(=O)N1Cc1ccccc1` (stereo not given), the composite z-score was 0.836. `O=C(O)[C@@]1(CCS(=O)(=O)c2ccccc2)COC(c2ccc(OCCCO)cc2)=N1` gave a composite z-score of -0.0602. In the case of `C[C@]1(C(=O)NC2CC2)c2ccccc2C(=O)N(Cc2cc(C(F)(F)F)cc(C(F)(F)F)c2)[C@H]1c1ccc(CO)cc1`, the composite z-score was 0.224. Compound `CCCC[C@@H]1C[C@H]1[C@@H](NC(=O)c1ccco1)c1ccc(C(=O)OC)cc1` has a composite z-score of 0.0927. With `O=C1O[C@H](c2ccccc2)[C@H](c2ccccc2)N2[C@H]1[C@@H](C(=O)Nc1nc3ccccc3s1)[C@]1(C(=O)Nc3ccc(C#CCCO)cc31)[C@H]2c1ccc(OCCO)cc1` the composite z-score was 1.26.
